GLP1R inv ag = acts as inverse agonist at human GLP-1 receptor; actives 1.6% (n = 410,000); HEK293 GLP-1R CRE-luciferase, luminescence, 24 h; GLP-1R form is constitutively active; Potency, µM (highest dose often 38.3 µM), for the others: at the top dose activity change, negative = inhibition, most hits filed as inhibitors; P43220; note: % is set by controls: 0 for no effect and ±100 for the full control effect; nearly all actives have a fitted effect of over 55% in size
Target sequence (P43220 whole entry, looked up): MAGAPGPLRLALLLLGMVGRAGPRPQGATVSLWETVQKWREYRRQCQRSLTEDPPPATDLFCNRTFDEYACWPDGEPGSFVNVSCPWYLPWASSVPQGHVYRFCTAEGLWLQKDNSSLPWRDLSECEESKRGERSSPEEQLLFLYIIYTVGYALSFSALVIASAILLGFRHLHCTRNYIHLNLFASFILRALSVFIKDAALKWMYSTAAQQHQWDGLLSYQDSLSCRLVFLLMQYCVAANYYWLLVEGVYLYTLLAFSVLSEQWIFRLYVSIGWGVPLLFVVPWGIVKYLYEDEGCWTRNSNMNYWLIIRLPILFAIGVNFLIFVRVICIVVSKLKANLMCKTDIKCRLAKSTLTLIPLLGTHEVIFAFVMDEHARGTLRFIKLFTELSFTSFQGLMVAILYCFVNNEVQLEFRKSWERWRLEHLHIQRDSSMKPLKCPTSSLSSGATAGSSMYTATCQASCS
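qHTS in 1536-well format: reporter HEK293 cells expressing constitutive GLP-1R activity in DMEM + 10% Nu serum, 24 hr with compounds at 37 deg C, luminescence read after 12 min with detection reagent.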
ATXN2 expr inh = inhibitors of ATXN2 expression | HEK-293 ATXN2-luciferase reporter, luminescence, 24 h | Potency, µM (titrated, usually from 57 µM), inactives show at the highest dose activity change, negative = inhibition, actives largely listed as inhibitors | actives 0.72% (n = 360,000); note: % is set by controls: 0 for no effect and ±100 for the full control effect; nearly all actives have a fitted effect of over 55% in size
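ATXN2-luciferase reporter cells (luciferase flanked by upstream and downstream ATXN2 gene portions) were treated 24 h at 37 °C with compounds at up to 57 uM. SteadyGlo luminescence gave expression; GF-AFC fluorescence gave viability.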
GLP1R ag = agonists of human GLP-1 receptor; Potency, µM (top dose mostly 45.6 µM), for the others: at the highest dose activation, actives largely listed as activators; HEK293 GLP-1R CRE-luciferase, luminescence, 4-6 h; cells express a hypersensitive GLP-1R form; actives 0.007% (n = 380,000); P43220; note: % of control where 0% means no effect
HepG2 tox = counter-screen for TGF-b inhibitors: cytotoxicity in HepG2 cells | actives 0.76% (n = 410,000) | AID 588856 | HepG2 CAGA-GFP viability, ATP luminescence, 18 h | Potency, µM (highest dose often 46.1 µM), for the others: at the top dose activity change, negative = cytotoxicity, actives largely listed as cytotoxic
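HepG2 CAGA-GFP cells (1000/well, DMEM with 1% FBS) received compound, then TGF-beta at 500 pg/mL final, and were incubated 18 hours at 37 degrees C. Viability was read by CellTiter-Glo luminescence. Media-only wells were set as complete cell-killing and DMSO as no toxicity.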
ATXN viability = viability counter-screen for ATXN expression inhibitors | S2 cells (HEK-293 line with an ATXN2-luciferase reporter) viability, CellTiter-Fluor protease fluorescence, 24 h | Potency, µM (doses to about 56.7 µM), actives largely listed as cytotoxic | actives 0.49% (n = 400,000); note: nearly all actives have a fitted effect of over 40% in size
TGFb SMAD3 inh = inhibitors of TGF-b signaling; actives 1.2% (n = 410,000); HepG2 CAGA-GFP TGF-b/SMAD3 reporter, GFP fluorescence, 18 h; TGF-beta stimulated, 500 pg/mL final; Potency, µM (top dose mostly 46.1 µM), without a hit: at the top dose activity, negative = inhibition, usual class: inhibitors; note: % is set by controls: 0 for no effect and ±100 for the full control effect; nearly all actives have a fitted effect of over 65% in size
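Read-out: total well GFP (ex488/em500-530) summed from mean per-cell fluorescence. Cells: HEPG2 CAGA-GFP, 1% FBS DMEM, 18 h at 37 degrees C with 500 pg/mL final TGF-beta. Unstimulated wells served as the full-inhibition control; stimulated DMSO wells = 0%.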
Starred values were filed as active, the others as inactive; i = inactive; u = inconclusive; x = no result shown; ! = a repeat was not active; [ ] = dose if it differs, or a comment. An excerpt weighted towards active compounds, which were near 3.7% of everything screened. Calls come from the whole dose curve; as a rule, active = well fitted curve in the direction sought with a large enough effect; inconclusive = small, poorly fitted or top-dose-only effect, or another doubt; inactive = no such curve, though single readings can be large; an effect the other way counts as inactive or inconclusive. Potency is the fitted concentration of half-maximal effect.

SMILES	GLP1R inv ag	ATXN2 expr inh	GLP1R ag	HepG2 tox	ATXN viability	TGFb SMAD3 inh
CSc1nnc(CNC(=O)c2c(-c3ccccc3)noc2C)n1-c1ccc(F)cc1	x	x	x	x	i	x
COc1ccc(S(=O)(=O)c2cn(CC(=O)Nc3cc(C)ccc3C)c3ccccc3c2=O)cc1	8.5%	11.6%	-0.6%	10.6%	i	11.2%
CC(C)C[C@H]1CN([C@@H](CC(C)C)CN2CCCC2CN2C(=S)NC[C@@H]2Cc2ccc(O)cc2)C(=S)N1CCc1ccccc1 (stereo not given in full)	u	-24.0%	5.9%	-1.5%	u	u
Cc1cc(C(=O)COC(=O)c2cc(O)c3ccccc3c2O)c(C)n1CC1CCCO1 (stereo not given)	-24.6%	-16.8%	-7.4%	-29.8%	u	14.1µM*
Cc1cccc(Cn2c(CNS(=O)(=O)c3ccc4c(c3)CCCC4)nc3cccnc32)c1	u	x	x	-33.7%	x	u
O=c1[nH]c(=O)n([C@H]2C[C@H](O)[C@@H](CO)O2)cc1C(F)(F)F	u	2µM*!	-0.9%	-13.1%	i	-5.7%
C[C@H]1CN([C@@H](C)CO)C(=O)Cc2cc(NS(C)(=O)=O)ccc2O[C@@H]1CN(C)Cc1ccc(Cl)c(Cl)c1	u	-37.2%	18.1%	-32.9%	u	11.2µM*
COc1ccc(CN2CCN(CCCc3ccccc3)C(CCO)C2)c(O)c1 (stereo not given)	-15.5%	-12.4%	-4.8%	-0.3%	i	6.6%
C=CCN(c1ccccc1OC)S(=O)(=O)c1cccc(C(=O)OCC(=O)c2c[nH]c3ccccc23)c1	5.01µM*	-18.7%	-12.6%	-0.3%	u	0.0%
C[n+]1ccc(/C=C/c2cc[n+](C)c3ccccc23)c2ccccc21	x	x	x	-68.7%	x	7.08µM*
CC1(C)C=Cc2c(c3c(c4c(=O)c(-c5ccc(O)cc5)coc24)OC(C)(C)CC3)O1	u	u	16.0%	-83.1%	x	14.1µM*
O=C(CC1(O)C(=O)N(CCc2ccccc2)c2ccc(Br)cc21)c1ccccc1 (stereo not given)	u	-18.2%	2.3%	-104.8%	i	u
O=C(NCCc1ccccc1)c1ccc(CSc2nc3ccncc3n2Cc2ccccc2F)cc1	u	-18.3%	x	-18.8%	u	7.08µM*
O=C1c2ccccc2-c2onc3c(NCCO)cc(NC4CCCCC4)c1c23	u	u	x	-41.1%	u	11.2µM*
C=CC[C@]12CC=CC(=O)[C@@]1(O)O[C@H](c1ccc(OC)c(OC)c1)[C@H]2C	11.2µM*	u	-0.3%	-72.1%	u	u
CCC1=NN(C(=O)c2ccccc2Br)C(O)(c2ccc(Br)cc2)C1 (stereo not given)	u	x	-1.2%	2.9%	i	-8.5%
Cc1ccccc1N(C(=O)c1snc(C(N)=O)c1N)C(C(=O)NC1CCCCC1)c1ccc(O)cc1 (stereo not given)	u	u	5.7%	7.4%	u	-24.8%
Cc1cccc(OCCCC(=O)N2CCCCCC2)c1C	8.91µM*	x	21.2%	-30.6%	x	-8.6%
CCOCCCNC(=O)c1cc(Sc2cccc(Cl)c2)nc2ccccc12	u	-20.8%	8.4%	-29.1%	i	-0.8%
CCCCCC(O)(c1ccc(OC)cc1)C(CN1CCOCC1)c1ccccc1 (stereo not given)	u	-32.1%	13.8%	-20.3%	u	12.6µM*
Cn1nc(C(C)(C)C)c([N+](=O)[O-])c1C(=O)Nc1ccc(Br)cc1	2.82µM*	-56.4%	1.2%	-59.4%	u	-9.7%
COc1cccc(CN2C(=O)NC(C)(C3CCN(Cc4cc(Cl)ccc4O)CC3)C2=O)c1OC (stereo not given)	x	x	x	x	i	x
C=CCN(C)CCCCCCOc1ccc(C(=O)c2ccc(Br)cc2)c(F)c1	x	x	x	-50.7%	x	u
COc1ccccc1N1CCN(C(=O)CSc2nc3ccccc3nc2N2CCC(C)CC2)CC1	5.01µM*	-25.4%	8.7%	-4.5%	i	2.2%
O=C(NCc1nnc2n1CCN(Cc1ccc(C(F)(F)F)cc1)CC2)c1ccccn1	x	x	x	x	i	x
SMILES	GLP1R inv ag	ATXN2 expr inh	GLP1R ag	HepG2 tox	ATXN viability	TGFb SMAD3 inh
O=C1OC(Nc2nc3ccccc3s2)c2ccccc21 (stereo not given)	6.7%	9.1%	0.9%	-0.8%	i	3.4%
Cc1ccc(C)c(N2CCN(C(=O)C3CCCN(S(=O)(=O)c4c(C)noc4C)C3)CC2)c1 (stereo not given)	-8.0%	-28.5%	2.8%	-23.4%	i	u
Nc1nc2ccc([N+](=O)[O-])cc2s1	x	-9.7%[116 µM]	-2.2%[96 µM]	x	u	x
COc1ccc(-c2ccccc2C2C3C=CCCC3(C)C(=O)N2Cc2ccccc2)cc1 (stereo not given)	x	x	x	-50.1%	x	u
COc1ccc(-c2nc(Cn3c(SCc4ccc(C)cc4)nc4cccnc43)c(C)o2)cc1OC	10µM*	x	x	-31.7%	x	10µM*
Cc1nc([N+](=O)[O-])cn1CC(O)c1ccc2c(c1)OCO2 (stereo not given)	x	x	x	-15.2%	x	-9.8%
COc1cc(=O)n2c(c1C(=O)N(C)Cc1nonc1C)CCN(Cc1c(F)cccc1F)CC2	x	x	x	x	i	x
CCc1ccc(C2c3[nH]c4ccccc4c3CCN2C(=O)CN2CCN(CC)CC2)cc1 (stereo not given)	u	u	5.3%	12.6µM*	25.1µM*	u
O=C(C(=O)N1CCN(c2cccc(Cl)c2)CC1)c1c[nH]c2ccccc12	8.91µM*	x	-1.7%	-48.9%	i	u
CCCn1c(=O)c2sccc2n2c(CCCC(=O)NCc3ccccc3)nnc12	6.0%	x	x	-6.5%	x	-9.7%
COc1cc(OC)nc(C(NC(=O)C2CCN(Cc3c[nH]c4ccccc34)CC2)c2ccc(Cl)cc2)n1 (stereo not given)	u	u	8.0%	10µM*	x	u
COC(=O)[C@]12CCCCC=C1N(Cc1ccccc1)C(=O)[C@H](CC(=O)NCCCCc1ccccc1)C2	u	u	-2.0%	x	u	x
CC(C)CC1NC(=O)N(CC(=O)Nc2ccc(OC(F)F)cc2)C1=O (stereo not given)	-16.8%	-0.6%	0.8%	-13.9%	i	23.5%
CN(C)S(=O)(=O)c1cccc(-c2nn(-c3ccccc3)cc2/C=C2\SC(=S)NC2=O)c1	u	-4.0%	5.5%	-7.7%	i	12.6µM*
CC(C)N(C(=O)[C@H]1C[C@H](CC(=O)NCc2cccc(C(F)(F)F)c2)C(=O)N2CCc3c([nH]c4cc(CCC(=O)N(C)C)ccc34)[C@]12C)C(C)C	u	u	15.6%	-22.1%	15.8µM*	u
CC(CN1CCN(CCOCCO)CC1)CN1c2ccccc2Sc2ccc(Cl)cc21 (stereo not given)	u	x	-3.5%	12.6µM*	u	u
